A number with no mark means an inactive call. Records with an inconclusive call do not appear. Activity calls are given as the source filed them. Calls come from the whole dose curve; as a rule, active = well fitted curve in the direction sought with a large enough effect; inconclusive = small, poorly fitted or top-dose-only effect, or another doubt; inactive = no such curve, though single readings can be large; an effect the other way counts as inactive or inconclusive.

A short description of assay [1]: OV-SAHO Cancer Cell Toxicity qHTS against the NCATS CANVASS Library (AID 1347348). Note: nearly all actives have a fitted effect of over 55% in size. Note: potency is the fitted concentration of half-maximal effect. The essentials: (§1)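 Following a 4 h pre-incubation of 1000 seeded cells, compounds were pinned in an 11-pnt dilution series and left for 72 h; viability then came from CellTiter-Glo.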
Background: In qHTS, concentration-response curves come from the screen itself.

Assay [2] can be described thus: SW1088 Cancer Cell Toxicity qHTS against the NCATS CANVASS Library (AID 1347350). Note: nearly all actives have a fitted effect of over 75% in size. Note: potency is the fitted concentration of half-maximal effect. The essentials: as §1
Assay [3] can be described thus: A2780 Cisplatin Sensitive Ovarian Cancer Cell Toxicity qHTS against the NCATS CANVASS Library (AID 1347353). Note: nearly all actives have a fitted effect of over 60% in size. Note: potency is the fitted concentration of half-maximal effect. Summed up: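 Seventy-two-hour exposure of cisplatin-sensitive A2780 ovarian cells to an 11-concentration qHTS series; cytotoxicity is inferred from loss of ATPLite luminescence. Bortezomib titration served as positive control.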
A short description of assay [4]: HEK-293 Cancer Cell Toxicity qHTS against the NCATS CANVASS Library (AID 1347355). Note: nearly all actives have a fitted effect of over 65% in size. Note: potency is the fitted concentration of half-maximal effect. The essentials:
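qHTS cytotoxicity: compounds tested in 11 concentrations on 1000 seeded cells per well over 72 h; bortezomib served as control; signal from CellTiter-Glo luminescence.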

Assay [5] is described as follows: HPAF-II 12hr Apoptosis Induction qHTS against the NCATS CANVASS Library (AID 1347358). The essentials:
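Apoptosis in HPAF-II pancreatic cancer cells is scored as caspase 3/7 luminescence following a 12-hour exposure to an 11-point compound series.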

Assay [6] in a line: HEK293 24hr Apoptosis Induction qHTS against the NCATS CANVASS Library (AID 1347359). Summed up:
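HEK293 cells (500/well, DMEM + 10% FBS) were exposed to compounds in an 11-point series for 24 hours at 37 degrees C, then caspase-3/7 activity was read by Caspase-Glo DEVD luciferase luminescence after 15 min.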

Assay [7] deals with Luciferin 4-monooxygenase (Photinus pyralis) (UniProt P08659). The assay can be described thus: Firefly luciferase counterscreen qHTS: Assay Interference Panel against the NCATS CANVASS Library (AID 1347363). Note: series mostly up to about 57 µM. Summed up: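 Purified P. pyralis luciferase was added to compounds (11-point series) preincubated 15 min at room temperature with substrate containing 0.013 mM D-luciferin and 0.013 mM ATP; luminescence was read after 5 min.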
In general terms: The purpose of a counterscreen is to sort out artefacts and off-target activity.

The nature of assay [8]: SDT Cancer Cell Toxicity qHTS against the NCATS CANVASS Library (AID 1347365). Note: nearly all actives have a fitted effect of over 60% in size. Note: potency is the fitted concentration of half-maximal effect. The essentials:
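Dispense 500 SDT cells per well; pin-transfer compounds; incubate 72 hr at 37C, 5% CO2, 95% RH; add CellTiterGlo and read luminescence.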

A short description of assay [9]: G06 Cancer Cell Toxicity qHTS against the NCATS CANVASS Library (AID 1347368). Note: nearly all actives have a fitted effect of over 60% in size. Note: potency is the fitted concentration of half-maximal effect. Summed up: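 Cytotoxicity toward canine glioma G06 cells is scored from cellular ATP via luminescence after 72 hr compound exposure at 500 cells/well.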
The nature of assay [10]: qHTS for Hypoxia signaling pathway (HIF-1) antagonists against the NCATS CANVASS Library (AID 1347374). Note: nearly all actives have a fitted effect of over 60% in size. Note: potency is the fitted concentration of half-maximal effect. The essentials: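 HRE-bla ME-180 cells (2,000/well, 0.5% dialyzed FBS) were pre-incubated 5 h, then given an 11-point compound series plus CoCl2 (60 uM solution as added) for 17 h at 37C. CCF4 β-lactamase read (ex 405, em 460/530 nm) after 2 h at RT.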
A short description of assay [11]: DH5-alpha competent E. coli microbial cell viability qHTS against the NCATS CANVASS Library (AID 1347377). The conditions noted are these: outcome: dose series up to 46.1 µM unless noted. The essentials:
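Cell viability of competent DH5-alpha E. coli is scored from ATP content by luminescence. Cells sit overnight at 37C with compound across an 11-point concentration series.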

A short description of assay [12]: qHTS for inhibitors of ER calcium dysfunction: SERCaMP assay screened against the NCATS CANVASS Library (AID 1347393). Note: nearly all actives have a fitted effect of over 40% in size. Note: potency is the fitted concentration of half-maximal effect. The essentials: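 qHTS in SH-SY5Y reporter cells: 16 h compound pretreatment, 4 h thapsigargin, then secreted Gaussia luciferase measured by luminescence.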
Assay [13] can be described thus: qHTS for inhibitors of Wild type Zika virus screened against the NCATS CANVASS Library (AID 1347396).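 Note: ATP luminescence of surviving cells so rescue from viral cell killing; series mostly up to about 46 µM.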 Summed up:
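Vero 766 cells, 1000/well, o/n attach; cpds pin-transferred (11-pt qHTS); WT Zika added; 72 h, 37C, 5% CO2; CellTiter Glo lumi. Uninfected + vehicle = 100% inhibition.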

A short description of assay [14]: KB-8-5-11 Cancer Cell Toxicity qHTS against the NCATS CANVASS Library (AID 1347364). Note: nearly all actives have a fitted effect of over 75% in size. Note: potency is the fitted concentration of half-maximal effect. The essentials: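 Natural products were titrated in 11 points onto KB-8-5-11 cells, 500 per well, and cytotoxicity was scored from CellTiter-Glo luminescence after 72 hr culture.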
Assay [15] in a line: qHTS for ATAD5 Agonist screened against the NCATS CANVASS Library (AID 1347367).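 Note: luciferase reporter driven by ATAD5 which rises upon DNA damage.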 Note: potency is the fitted concentration of half-maximal effect. The essentials:
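Step one plated reporter cells and let them acclimate 5hr. Step two pinned compounds with MMS as positive and 0.46% DMSO as negative control. After 16hr incubation, fluorescence viability then luminescence were read.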

Assay [16] in a line: Inflammasome Signaling qHTS Counterscreen: IL-1-beta AlphaLISA counterscreen against the NCATS CANVASS Library (AID 1347381).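 Note: cell-free check with purified IL-1β in medium and no THP-1 cells; series mostly up to about 57 µM.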 The essentials:
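To flag interference with the AlphaLISA read-out, a known amount of purified IL-1-beta (4 pg) replaced cell supernatant. Detection used anti-IL-1-beta acceptor beads, biotinylated antibody and streptavidin donor beads at room temperature.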

Assay [17] in a line: qHTS for Activators of p53 Stress Response Pathway screened against the NCATS CANVASS Library (AID 1347388). The essentials:
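p53RE-bla HCT-116 cells (4000/well) were plated 5 h at 37C, exposed to compounds for 16 h at 37C over an 11-point concentration series, then loaded with CCF4 for 2 h at room temperature; 460/530 nm emission ratio read.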

Assay [18] can be described thus: qHTS for activators of dead-cell proteases activity screened against the NCATS CANVASS Library (AID 1347392).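 Note: luminescence from protease leaking out of membrane-damaged cells cleaving impermeant substrate; rising signal means more cytotoxicity.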 Summed up: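 HepG2 cells (2000/well) attached 18 h at 37C, then exposed 5 h to compounds (11-point qHTS). Dead-cell protease activity read as luminescence from cell-impermeant AAF-aminoluciferin substrate after 15 min at room temperature.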
Assay [19] in a line: qHTS for activators of Nrf2/ARE signaling pathway screened against the NCATS CANVASS Library (AID 1347391). Note: nearly all actives have a fitted effect of over 60% in size. Note: potency is the fitted concentration of half-maximal effect. Summed up:
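Cells carrying an ARE-driven beta-lactamase reporter (HepG2 background) are dosed for 16 h, then stained with CCF4. Cell viability in the same wells is measured by CellTiter-Glo luminescence.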

Assay [20] in a line: OV-KATE Cancer Cell Toxicity qHTS against the NCATS CANVASS Library (AID 1347345). The essentials:
as §1

Chain of Luciferin 4-monooxygenase (Photinus pyralis) (P08659 whole entry, looked up): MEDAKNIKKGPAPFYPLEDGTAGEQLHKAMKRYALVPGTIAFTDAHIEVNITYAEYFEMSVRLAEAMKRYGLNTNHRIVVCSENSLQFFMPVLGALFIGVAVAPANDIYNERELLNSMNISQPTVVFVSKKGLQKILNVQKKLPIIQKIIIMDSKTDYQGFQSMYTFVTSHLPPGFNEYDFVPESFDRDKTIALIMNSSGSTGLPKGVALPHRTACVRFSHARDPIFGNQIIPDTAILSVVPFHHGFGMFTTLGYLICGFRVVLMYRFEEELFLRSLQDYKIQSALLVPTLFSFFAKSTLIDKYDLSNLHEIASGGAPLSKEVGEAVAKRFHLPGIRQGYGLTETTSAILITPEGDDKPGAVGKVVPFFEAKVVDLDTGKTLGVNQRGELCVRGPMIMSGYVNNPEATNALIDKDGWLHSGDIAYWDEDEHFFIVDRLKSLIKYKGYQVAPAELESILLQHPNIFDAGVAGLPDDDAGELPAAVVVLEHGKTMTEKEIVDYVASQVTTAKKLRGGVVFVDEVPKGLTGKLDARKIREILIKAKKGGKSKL

In the case of `C/C(=C\[C@H](C)C(=O)/C=C/CC1CC(=O)NC(=O)C1)[C@@H]1OC(=O)/C=C/CC/C=C/C[C@@H](O)[C@@H]1C`, the Potency in assay [1] is 2.11 µM (active); in assay [2], 16.8 µM (active); in assay [3] it was 1.18 µM (active); in [4] it was 3.72 µM (active); in assay [8] it was 0.662 µM (active); in assay [9], 1.05 µM (active). For the same compound, the Potency in assay [10] was 1.33 µM (active). Besides, the Potency entry in assay [5], in assay [6], in assay [7] and in assay [12] was “inactive” throughout. Also, the call in assay [11] and in assay [13] was inactive.

`C=C[C@](Cl)(CBr)CCC=C(C)C`: the Potency result in [2], in assay [4], in [5], in assay [6], in assay [7] and in assay [14] was “inactive” throughout. In addition, the Potency entry in [8], in assay [15], in assay [10], in assay [17] and in assay [18] was “inactive” each time. Besides, in [3], the Potency was 20.9 µM (active). Also, the result in assay [11], in assay [16] and in [13] was inactive.

On to `CCC(=O)CCCCC[C@@H]1NC(=O)[C@H]2CCCCN2C(=O)[C@H](C(C)C)NC(=O)[C@H](Cc2cn(OC)c3ccccc23)NC1=O`, for which the Potency is 14.9 µM (active) in assay [1]; 13.3 µM (active) in [2]; 5.26 µM (active) in [3]; 5.26 µM (active) in assay [4]; 7.43 µM (active) in assay [8]; 3.31 µM (active) in [15]. In assay [9], the Potency is 4.69 µM (active). The Potency entry in [7], in assay [10], in [19] and in assay [12] was “inactive” each time.

For `COc1cc(O)c(C(=O)[C@@H]2[C@H](CC=C(C)C)C(C)=CC[C@H]2c2ccccc2)c(O)c1`, the Potency is 23.6 µM (active) in assay [1], 5.95 µM (active) in assay [2], 20.9 µM (active) in assay [4] and 16.6 µM (active) in assay [14]. The Potency result in assay [6], in assay [7], in assay [9], in assay [19] and in assay [18] was “inactive” throughout. The outcome in assay [16] was inactive.

Regarding `COc1ccc2[nH]c3c(c2c1)CCN1C[C@H]2C[C@@H](OC(=O)c4cc(OC)c(OC)c(OC)c4)[C@H](OC)[C@@H](OC)[C@H]2C[C@H]31`, the Potency entry in assay [20], in [15], in assay [10], in assay [17] and in [19] was “inactive” throughout. Besides, the Potency in [4] is 20.9 µM (active); in [8] it was 0.526 µM (active); in assay [9], 1.48 µM (active); in [12] it was 6.09 µM (active). Further, the outcome in [11] and in assay [13] was inactive.

For `C/C1=C/[C@@H](C)[C@H](O)[C@@H](O)/C=C/CC/C=C/C(=O)O[C@@H]1[C@H](C)C(=O)CCCC1CC(=O)NC(=O)C1`, the Potency entry in assay [20], in assay [1], in assay [3], in assay [5], in assay [6] and in assay [7] was “inactive” in each case. The Potency result in assay [14], in [15], in assay [10], in assay [17], in assay [18] and in assay [12] was “inactive” in each case. The Potency in assay [8] was 20.9 µM (active). Also, the compound was called inactive in [11], in [16] and in assay [13].

Turning to `C=CC(CCCCC)C1C(=O)NC(=O)C1C(=O)C1C(/C=C/C)C=CC2CC(C(=O)O)CC(C)C21` (configuration not stated), the Potency entry in assay [20], in [5], in assay [6], in [8], in assay [9] and in assay [18] was “inactive” in each case. Further, the Potency result in assay [12] is “inactive”. Further, the Potency in [2] is 9.43 µM (active); in assay [3] it was 7.43 µM (active); in assay [19], 3.31 µM (active). In addition, in assay [16], the call was inactive.

The values above are taken from PubChem BioAssay (NCATS).
